# Results: PubChem BioAssay (NCATS)
# Records with an inconclusive call do not appear. A call without a number means that no potency is given here. Values without a mark were called inactive. Activity calls are given as the source filed them. Calls come from the whole dose curve; as a rule, active = well fitted curve in the direction sought with a large enough effect; inconclusive = small, poorly fitted or top-dose-only effect, or another doubt; inactive = no such curve, though single readings can be large; an effect the other way counts as inactive or inconclusive.
# How the values were obtained:
# [1] = qHTS for Inhibitors of Plasmodium falciparum (DD2) proliferation (AID 504314);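 note: parasite DNA measured by SYBR Green fluorescence after red cell lysis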
# Summary of the method: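 Parasite proliferation measured as SYBR Green signal from Plasmodium DNA, mature erythrocytes lacking DNA. 72 h incubation, 37C; activity scaled between vehicle and 0.29 uM artemisinin, with correction from vehicle-only plates.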
# [2] = qHTS for Inhibitors of Plasmodium falciparum (CP250) proliferation (AID 504320); note: potency is the fitted concentration of half-maximal effect
# Summary of the method: (§1)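 Parasite growth measured as SYBR Green DNA fluorescence (ex 485, em 535 nm) after overnight lysis following 72 h culture at 37 °C, 0.3% parasitemia, 2.5% hematocrit. Values normalized against DMSO and 0.29 uM artemisinin controls, with plate-stack correction.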
# [3] = qHTS for Inhibitors of Plasmodium falciparum (GB4) proliferation (AID 504315); note: nearly all actives have a fitted effect of over 50% in size; note: potency is the fitted concentration of half-maximal effect
# Summary of the method: as §1
# [4] = qHTS for Inhibitors of Plasmodium falciparum (7G8) proliferation (AID 504316); note: nearly all actives have a fitted effect of over 65% in size; note: potency is the fitted concentration of half-maximal effect
# Summary of the method: as §1
# [5] = qHTS for Inhibitors of Plasmodium falciparum (HB3) proliferation (AID 504318); note: nearly all actives have a fitted effect of over 60% in size; note: potency is the fitted concentration of half-maximal effect
# Summary of the method: as §1
Compound,Potency [1],Potency [2],Potency [3],Potency [4],Potency [5]
COC(=O)N1C2=C(c3ccccc3[C@@H]1CC(=O)Nc1ccc(Br)cc1)[C@@H]1C(=O)N(c3ccccc3)C(=O)[C@@H]1[C@H](C)C2,inactive,inactive,–,–,–
COC(=O)C1=C(C(=O)OC)[C@@H]2N(Cc3ccccc3)c3ccccc3[C@@]23C[C@@H](C(=O)OC)N(S(=O)(=O)c2cccs2)C3=N1,inactive,inactive,–,–,–
COC(=O)CCCC1=CC2=CC(=O)C(C)(OC(=O)c3cccs3)C(=O)C2=CN1CC1CC1 (stereo unspecified),–,inactive,inactive,inactive,inactive
CC1COc2ccccc2C1=O (stereo unspecified),–,–,1900 nM (active),1690 nM (active),1900 nM (active)
CC#CCN1c2ccccc2[C@]23C[C@@H](C(=O)OC)N(S(=O)(=O)c4c(C)noc4C)C2=NC(C(=O)OC)=C(C(=O)OC)[C@H]13,inactive,inactive,–,–,–
COC(=O)C1=C(C(=O)OC)[C@@H]2N(C)c3ccc(OC)cc3[C@@]23C[C@@H](C(=O)OC)N(S(=O)(=O)c2ccc(C(F)(F)F)cc2)C3=N1,inactive,inactive,–,–,–
COC(=O)C1=C(C(=O)OC)[C@@H]2N(Cc3ccccc3)c3ccccc3[C@@]23C[C@@H](C(=O)OC)N(S(=O)(=O)c2ccc(C)cc2)C3=N1,–,–,1690 nM (active),1690 nM (active),–
COC(=O)C1=C(C(=O)OC)[C@@H]2Nc3ccccc3[C@@]23C[C@@H](C(=O)OC)N(S(=O)(=O)c2ccc(C#N)cc2)C3=N1,inactive,inactive,–,–,–
CC#CCN1c2ccccc2[C@]23C[C@@H](C(=O)OC)N(S(=O)(=O)c4ccc(C#N)cc4)C2=NC(C(=O)OC)=C(C(=O)OC)[C@H]13,inactive,inactive,–,–,–
CCN1C(=O)N[C@H](c2ccc(Br)cc2)C(C(=O)OC)=C1C,–,inactive,inactive,inactive,inactive
COC(=O)CCC(=O)OC1(C)C(=O)C=C2C=C(C3CC3)N(c3cccc(C#N)c3)C=C2C1=O (stereo unspecified),inactive,inactive,–,–,–
COC(=O)CC1c2ccccc2C=C(/C=C/c2ccc3c(c2)OCO3)N1C(=O)OC (stereo unspecified),inactive,inactive,–,–,inactive
C#CCCOC(=O)N1C2=NC(C(=O)OC)=C(C(=O)OC)[C@@H]3N(Cc4ccccc4)c4ccccc4[C@]23C[C@H]1C(=O)OC,inactive,inactive,–,–,–
COc1ccc(-c2nc3c(c4c2C[C@H](c2ccccc2)OC4)CN(C(=O)Cc2cccs2)CC3)c(C)c1,inactive,inactive,–,–,–
C=CCN1c2ccccc2[C@]23C[C@@H](C(=O)OC)N(C(=O)c4ccc(Br)cc4)C2=NC(C(=O)OC)=C(C(=O)OC)[C@H]13,inactive,inactive,–,–,–
COC(=O)C1=C(C(=O)OC)[C@@H]2N(C)c3ccc(OC)cc3[C@@]23C[C@@H](C(=O)OC)N(S(=O)(=O)c2ccc(C)cc2)C3=N1,inactive,inactive,–,–,–
COC(=O)C1=C(C(=O)OC)[C@@H]2Nc3ccccc3[C@@]23C[C@@H](C(=O)OC)N(C(=O)c2cccs2)C3=N1,–,inactive,inactive,inactive,–
COC(=O)C1=C(C(=O)OC)[C@@H]2N(Cc3ccccc3)c3ccccc3[C@@]23C[C@@H](C(=O)OC)N(S(=O)(=O)c2ccc4c(c2)OCCN4C)C3=N1,–,1510 nM (active),1510 nM (active),1900 nM (active),1200 nM (active)
CCN1C(=O)N(C)[C@@H](c2ccccc2)C(C(=O)OC)=C1C,–,inactive,inactive,inactive,–
C[C@@H]1CC[C@H]2C(=O)N(Cc3cccc([N+](=O)[O-])c3)C[C@H](O)CN2[C@@H]1c1ccc(Br)cc1,–,inactive,inactive,inactive,–
CCCNC(=O)N1C2=NC(C(=O)OC)=C(C(=O)OC)[C@@H]3N(C)c4ccccc4[C@]23C[C@H]1C(=O)OC,–,inactive,inactive,inactive,–
COC(=O)C1=C(C(=O)OC)[C@@H]2N(Cc3ccccc3)c3ccccc3[C@@]23C[C@@H](C(=O)OC)N(S(=O)(=O)c2ccc(Br)cc2)C3=N1,–,1690 nM (active),1350 nM (active),1510 nM (active),1690 nM (active)
COC(=O)C1=C(C(=O)OC)[C@@H]2N(Cc3ccccc3)c3ccccc3[C@@]23C[C@@H](C(=O)OC)N(C(=O)COCc2ccccc2)C3=N1,–,inactive,inactive,–,inactive
COC(=O)[C@@H]1CC[C@H](C)[C@@H](c2ccc(C)cc2)N1C(=O)c1ccc(C=NO[C@@H](C)c2cc(-c3c(C)cc(C)cc3C)no2)cc1,–,1690 nM (active),1690 nM (active),1690 nM (active),–
COC(=O)C1=C(C)N(CCc2cc(OC)c(OC)c(OC)c2)C(=O)N[C@H]1c1ccccc1,–,inactive,inactive,inactive,–
C[C@H]1Cc2c(COc3ccccc3)nc3c(c2CO1)CN(S(=O)(=O)c1ccc(C#N)cc1)CC3,–,inactive,inactive,–,–
COc1ccc([C@]23Cc4cc(OC)c(OC)cc4[C@H](O2)c2c(c4ccccc4oc2=O)O3)cc1,–,inactive,inactive,–,inactive
CCCCc1nc2c(c3c1C[C@H](C)OC3)CN(C(=O)NCCc1c[nH]c3ccccc13)CC2,–,inactive,inactive,inactive,–
CC1(OC(=O)CCc2ccccc2)C(=O)C=C2C=C(c3ccc(C#N)cc3)N(Cc3ccco3)C=C2C1=O (stereo unspecified),–,inactive,inactive,inactive,–
C=CCN1c2ccccc2[C@]23C[C@@H](C(=O)OC)N=C2NC(C(=O)OC)=C(C(=O)OC)[C@H]13,–,inactive,inactive,inactive,–
